Test results from PubChem BioAssay AID1851 (National Center for Advancing Translational Sciences (NCATS), 2009).
The whole screen tested about 16,000 compounds, of which about 5,800 (36%) were called active. Another 23% or so got no clear call; they are omitted. The call rests on the fitted dose curve; in most records, active means well fitted curve in the direction sought with a large enough effect; inconclusive means small, poorly fitted or top-dose-only effect, or effect the other way; inactive means no such curve, though single readings can be large or run the other way. Some of the results follow.
On the % scale 0 is the no-effect control and ±100 the full control effect.

The molecules below were run against Cytochrome P450 2C19 (Homo sapiens) (UniProt P33261) (assay: Cytochrome panel assay with activity outcomes). Settings: recombinant CYP, pro-luciferin dealkylation, luminescence, p450-cyp2c19; series mostly up to 57.1 µM.
Cytochrome P450 2C19 (Homo sapiens), sequence (P33261 whole entry, looked up): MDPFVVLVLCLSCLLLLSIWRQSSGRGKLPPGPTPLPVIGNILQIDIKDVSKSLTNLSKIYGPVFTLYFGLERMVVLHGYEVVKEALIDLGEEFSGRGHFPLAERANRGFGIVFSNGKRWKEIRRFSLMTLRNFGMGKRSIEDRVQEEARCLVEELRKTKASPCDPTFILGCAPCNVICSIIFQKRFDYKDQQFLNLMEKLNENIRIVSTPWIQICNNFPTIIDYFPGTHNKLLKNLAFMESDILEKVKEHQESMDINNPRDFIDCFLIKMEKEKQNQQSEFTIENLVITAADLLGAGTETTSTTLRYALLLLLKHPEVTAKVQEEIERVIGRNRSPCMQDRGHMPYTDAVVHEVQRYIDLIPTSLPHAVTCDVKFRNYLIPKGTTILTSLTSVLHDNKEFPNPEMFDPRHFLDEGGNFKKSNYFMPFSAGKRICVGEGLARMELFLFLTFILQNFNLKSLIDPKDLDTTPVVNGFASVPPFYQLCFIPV
COc1ccccc1CNc1cc(-c2ccccc2OC)ncn1 was tested, and the AC50 was 1580 nM (active).
Cc1ccc(C2=Nc3ccccc3S[C@@H](c3cccc([N+](=O)[O-])c3)C2)cc1 was tested, and the AC50 was 3980 nM (active).
For CN(Cc1ccco1)c1ncnc2ccc(-c3ccc4c(c3)OCO4)cc12, the AC50 was 631 nM (active).
c1ccc2c(c1)C(=Nc1ccc(N=C3c4ccccc4-c4ccccc43)cc1)c1ccccc1-2 was tested, and the activity, negative = inhibition was -36.8% [at 11.4 µM] (inactive).
With O=C1CSC2(CCN(CCCN3c4ccccc4Sc4ccc(Cl)cc43)CC2)N1 the activity, negative = inhibition was -35% [at 11.4 µM] (inactive).
O=S(=O)(c1ccccc1)N1CCC2(CCN(Cc3ccncc3)CC2)CC1 was tested, and the AC50 was “inactive”.
c1ccc([P+](CC[P+](c2ccccc2)(c2ccccc2)c2ccccc2)(c2ccccc2)c2ccccc2)cc1 was tested, and the activity, negative = inhibition was -40.8% [at 11.4 µM] (inactive).
N/C(CC/C(N)=N/O)=N\O was tested, and the activity, negative = inhibition was 20.3% [at 11.4 µM] (inactive).
With O=C(O)c1nn(-c2ccc(Cl)cc2)c2c1C(=O)c1ccccc1C2=O the activity, negative = inhibition was 4.89% [at 11.4 µM] (inactive).
With CO[C@H]1COC(=O)[C@H](C)NC(=O)C/C=C\[C@@H](C)[C@@H](NS(=O)(=O)c2ccc(C)cc2)COC(=O)[C@H](OCc2ccccc2)/C=C\[C@@H]1C the activity, negative = inhibition was 6.49% [at 11.4 µM] (inactive).
In the case of CN(Cc1ccco1)c1ncnc2ccc(-c3cccc(NS(C)(=O)=O)c3)cc12, the AC50 is reported as 7940 nM (active).
For CN1CCN(c2ncc3nc(-c4cccs4)c(=O)n(C[C@H]4CCCO4)c3n2)CC1, the AC50 was “inactive”.
O=C1NC(c2ccccc2)=NC1(NS(=O)(=O)c1ccccc1)C(F)(F)F (stereo not drawn) was tested, and the AC50 was “inactive”.
COc1ccc(N(C(=O)COc2ccccc2OC)S(=O)(=O)c2ccc(C)cc2)cc1 was tested, and the AC50 was 5010 nM (active).
In the case of C=CCNc1oc(/C=C/c2ccccc2)nc1C#N, the AC50 is reported as 4470 nM (active).
In the case of Cc1sc(NC(=O)/C=C/c2ccc(C(C)C)cc2)c(C#N)c1C, the AC50 is reported as “inactive”.
For Cn1c2c(c(=O)n(C)c1=O)CN(CCN1CCNCC1)CN2, the AC50 was “inactive”.
With O=c1cnc2cnc(Oc3ccccc3)nc2n1Cc1ccc(F)cc1 the AC50 was 2510 nM (active).
In the case of CO[C@@H]1COC(=O)C/C=C\[C@@H](C)[C@H](OC)COC(=O)[C@@H](C)COC(=O)C/C=C\[C@H]1C, the activity, negative = inhibition is reported as 4.43% [at 11.4 µM] (inactive).
For Cc1nn(C)c(C(=O)NNC(=S)Nc2ccc(Cl)cc2)c1[N+](=O)[O-], the AC50 was “inactive”.
In the case of CCC(Sc1nc2cc3c(cc2c(=O)n1Cc1ccco1)OCO3)C(=O)Nc1cccc(OC)c1 (stereo not drawn), the AC50 is reported as 7080 nM (active).
CCC[C@H]1C[C@H](C(=O)N[C@H]([C@@H]2O[C@H](SC)[C@@H](O)[C@H](O)[C@@H]2O)[C@H](C)O)N(C)C1 was tested, and the AC50 was “inactive”.
In the case of Cc1ccc(Nc2nc(-c3sc(NC(=O)c4ccc([N+](=O)[O-])cc4)nc3C)cs2)cc1, the AC50 is reported as 1260 nM (active).
COC(=O)Nc1nc2ccc(C(=O)c3cccs3)cc2[nH]1 was tested, and the activity, negative = inhibition was -12.3% [at 25.6 µM] (inactive).
For C=CCOc1ccc(CNC(C)(C)CO)cc1OCC, the AC50 was “inactive”.
For COc1ccc(Cl)cc1NC(=O)C12CCC(C)(C(=O)O1)C2(C)C (stereo not drawn), the AC50 was 1260 nM (active).
With CCOc1ccc(N2C(=O)c3cccnc3C2=O)cc1 the AC50 was “inactive”.
COc1cccc(-c2cncnc2NCc2cccc(C)c2)c1 was tested, and the AC50 was 794 nM (active).
With NC[C@@H]1O[C@H](c2ccccc2)Cc2c1ccc(O)c2O the AC50 was 1000 nM (active).
For C[C@@H](c1ccccc1)N1C(=O)[C@H]2[C@H]3[C@H](O)[C@H](O)C/C(=N/OCc4ccccc4)[C@@H]3CC[C@@H]2C1=O, the activity, negative = inhibition was -24.2% [at 11.4 µM] (inactive).
In the case of CC(C)Cn1c(SCc2nc3ccccc3c(=O)[nH]2)nc2ccccc2c1=O, the AC50 is reported as 2510 nM (active).
For O=C(/C=C\c1ccc2c(c1)OCO2)c1ccc(F)cc1, the AC50 was 1000 nM (active).
With Cc1cccc(CNc2ncnc3ccc(-c4c(C)noc4C)cc23)c1 the AC50 was 5010 nM (active).
With Clc1ccccc1-c1nccc(-n2ccnc2)n1 the AC50 was 2510 nM (active).
N#C/C(=C\c1cc([N+](=O)[O-])c(N2CCCCC2)cc1N1CCCCC1)c1nn(-c2ccccc2)c(N)c1C#N was tested, and the AC50 was 282 nM (active).
With O=C1NC(=O)[C@@](Cc2ccccc2)(c2cccnc2)N1 the activity, negative = inhibition was 27.6% [at 11.4 µM] (inactive).
For O=C(O)[C@@H]1[C@@H]2C[C@H]([C@@H](Br)[C@H]2N2C(=O)CCC2=O)[C@@H]1C(=O)O, the activity, negative = inhibition was 39.9% [at 11.4 µM] (inactive).
For COc1cccc(-c2ccc3ncnc(N(C)Cc4ccco4)c3c2)c1, the AC50 was 2000 nM (active).
COCCn1c(=O)c(-c2cn(C)c3ccccc23)nc2cnc(OCc3ccccc3)nc21 was tested, and the AC50 was “inactive”.
In the case of COC(=O)c1nn(-c2ccc(OC)cc2)c(=O)cc1Oc1cccc(Cl)c1, the AC50 is reported as 14100 nM (active).
With O=C(C[n+]1cccc(NC(=O)c2ccccc2)c1)c1ccc(NC(=O)c2ccccc2)cc1 the AC50 was 39800 nM (active).
For Cc1ccccc1N1CCN(S(=O)(=O)C[C@@]23CC[C@H](C[C@H]2NC(=O)[C@@H](N)CCS(C)(=O)=O)C3(C)C)CC1, the AC50 was “inactive”.
For Cc1cccc(C)c1-n1c(SCC(=O)NCc2ccco2)nc2ccccc2c1=O, the AC50 was 4470 nM (active).
O=C(Nc1nnc(-c2ccc(Cl)cc2)o1)Nc1ccccc1Cl was tested, and the AC50 was “inactive”.
For COc1cccc(Nc2ncc3nc(-c4ccc(Cl)cc4)c(=O)n(C4CC4)c3n2)c1, the AC50 was “inactive”.
With CC1Cc2ccccc2N1C(=O)C1CCCCN1S(=O)(=O)c1ccccc1 (stereo not drawn) the AC50 was 2240 nM (active).
With CC1=C(C(=O)OCc2ccccc2)C(c2cccnc2)c2c(n(C)c(=O)n(C)c2=O)N1 (stereo not drawn) the AC50 was 1000 nM (active).
With Cc1cc(CC(=O)O)n(C)c1C(=O)c1ccc(Cl)cc1 the AC50 was “inactive”.
For COc1ccccc1CNc1ccnc(-c2ccccc2Cl)n1, the AC50 was 1580 nM (active).
With CCCC/C=C/C(NC(=O)c1ccc(-c2ccccc2)cc1)c1ccccc1 (stereo not drawn) the AC50 was “inactive”.
In the case of COc1ccc(N(C)C(=O)c2ccc3nc(-c4ccccc4)c(-c4ccccc4)nc3c2)cc1, the AC50 is reported as 8910 nM (active).
With Oc1c(Br)cc(CN(Cc2cc(Br)c(O)c(Br)c2)C2CCCCC2)cc1Br the activity, negative = inhibition was -5.38% [at 11.4 µM] (inactive).
With COC(=O)CSc1cc(C(F)(F)F)nc(-c2ccccn2)n1 the AC50 was “inactive”.
With COc1ccc(O[C@H]2C=C[C@@H](c3ccccc3)O[C@H]2COC(=O)N2CCCCC2)cc1 the AC50 was 501 nM (active).
In the case of CCNc1ncc2ncc(=O)n(CCc3ccccc3)c2n1, the AC50 is reported as 631 nM (active).
For COCC(=O)N1CCC[C@@]2(CCN(Cc3ccc(C#N)cc3)C2)C1, the AC50 was “inactive”.
With COc1ccc2c(=O)cc(-c3ccncc3)oc2c1OC the AC50 was 1580 nM (active).
For CCC(C)(C)c1ccc(Oc2cccc(C(=O)O)c2)cc1, the activity, negative = inhibition was -38.4% [at 11.4 µM] (inactive).
With CCSc1nnc(NC(=O)COc2ccc3ccccc3c2)s1 the AC50 was 282 nM (active).
For Cc1nc(NC(=O)c2ccccc2)sc1-c1csc(Nc2cccc(Cl)c2)n1, the AC50 was 562 nM (active).
Brc1cc2c(cc1/C=N/Nc1nc(N3CCCC3)nc(N3CCOCC3)n1)OCO2 was tested, and the AC50 was 7940 nM (active).
For N#CCCn1c(=O)c(-c2cccc(C#N)c2)nc2cnc(Oc3ccccc3)nc21, the AC50 was “inactive”.
In the case of O=C(O)CN(CCN(CC(=O)O)CC(=O)O)CC(=O)O.[Mn], the activity, negative = inhibition is reported as -2.62% [at 11.4 µM] (inactive).
With COc1ccc(O[C@H]2C=C[C@@H](c3ccccc3)O[C@H]2COC(=O)CC/C(C)=N/OCC[C@@H]2C=C[C@H](OC(C)=O)[C@H](COC(C)=O)O2)cc1 the AC50 was 398 nM (active).
With CC(C)=CCc1c2c(c3occ(-c4ccc(O)c(O)c4)c(=O)c3c1O)C=CC(C)(C)O2 the AC50 was 2000 nM (active).
For COc1ccc(CNc2ccnc(-c3ccccc3C(F)(F)F)n2)c(OC)c1, the AC50 was 10000 nM (active).
In the case of C[C@@H](C(=O)Nc1ccc2ccccc2c1)[C@@H]1C[C@@]1(C)[C@@H](NC(=O)Oc1ccc(F)cc1)c1ccccc1, the AC50 is reported as “inactive”.
CNc1nc(C)cc(C)c1S(=O)(=O)c1ccc(Cl)cc1 was tested, and the AC50 was 708 nM (active).
With Cc1noc(C)c1-c1ccc2ncnc(NCc3cccnc3)c2c1 the AC50 was 20 nM (active).
O=C(c1ccco1)N1CCC2(CCN(Cc3nccs3)CC2)CC1 was tested, and the AC50 was “inactive”.
With O=C1C(=O)N(Cc2ccc(Cl)c(Cl)c2)c2ccccc21 the AC50 was “inactive”.
Cc1nn(-c2nc3ccccc3[nH]2)c(N)c1-c1ccc(Cl)cc1 was tested, and the AC50 was 4470 nM (active).
For COC(=O)C/C=C\[C@@H](C)[C@@H](/C=N\OC[C@@H]1O[C@H](c2ccccc2)C=C[C@@H]1Oc1ccc(OC)cc1)OC, the AC50 was 1580 nM (active).
For O=[N+]([O-])c1ccc(Nc2nc(N/N=C\c3ccc4c(c3)OCO4)nc(N3CCCCC3)n2)cc1, the AC50 was 2240 nM (active).
C=CCOC(=O)/C(=C\c1cccc2ccccc12)NC(=O)c1ccccc1 was tested, and the AC50 was 398 nM (active).
With Cc1sc(N)c(C(=O)c2cccc(C(F)(F)F)c2)c1C the AC50 was “inactive”.
With O=C(O)[C@H]1CN(CCCP(=O)(O)O)CCN1 the AC50 was “inactive”.
In the case of c1ccc(NCCSc2nc3ccccc3s2)cc1, the AC50 is reported as 398 nM (active).
In the case of Clc1ccccc1-c1nc(-n2ccnc2)c2ccccc2n1, the AC50 is reported as 7940 nM (active).
For CN1CCN(CC(=O)N2c3ccccc3C(=O)Nc3cccnc32)CC1, the AC50 was “inactive”.
For CCCNC(=O)NS(=O)(=O)c1ccc(Cl)cc1, the AC50 was “inactive”.
CCOc1ccc(C(=O)Nc2cccc(-c3cc4ccccc4oc3=O)c2)cc1[N+](=O)[O-] was tested, and the AC50 was 1780 nM (active).
With COC(=O)c1cc(OC)c(OC)cc1NC(=O)CSc1ccc(C)cc1 the AC50 was 1780 nM (active).
In the case of COc1ccccc1CN1CCCC2(CCN(C(=O)c3c(C)noc3C)CC2)C1, the AC50 is reported as “inactive”.
For COc1ccccc1CNc1cc(-c2ccccc2C)ncn1, the AC50 was 1000 nM (active).
With CCC(=O)OCC(=O)[C@@]1(OC(=O)CC)[C@H](C)C[C@@H]2[C@H]3CCC4=CC(=O)C=C[C@]4(C)[C@]3(Cl)[C@@H](O)C[C@@]21C the AC50 was “inactive”.
With COC(=O)c1nn(-c2ccccc2)c(=O)cc1Oc1ccccc1 the AC50 was 14100 nM (active).
CCOC(=O)C(C)(C)[C@H](O)C(C)C was tested, and the activity, negative = inhibition was 3.67% [at 11.4 µM] (inactive).
With O=C(CSc1nc2ccccc2c(=O)n1CCCO)NCc1ccccc1 the AC50 was 11200 nM (active).
In the case of COc1ccc(Nc2ncc3nc(-c4cccs4)c(=O)n(Cc4cccc(OC)c4)c3n2)cc1, the AC50 is reported as “inactive”.
COc1ccc(C(=O)Nc2cccc(OC(=O)c3ccc(C)c(C)c3)c2)cc1 was tested, and the AC50 was 7940 nM (active).
In the case of COc1ccc(CCNC[C@H](O)c2ccc(O)cc2)cc1OC, the AC50 is reported as “inactive”.
For O=C(NC(NC(=S)Nc1cc(Cl)ccc1Cl)C(Cl)(Cl)Cl)c1ccco1 (stereo not drawn), the AC50 was 1580 nM (active).
